Screening data as filed in PubChem BioAssay.
In the library only some 3.4% were active in any assay of this set; here they are far more common.
RE007 growth inh = less growth of the S. pombe RE007 Vpr strain | Potency, µM (series often up to 92.2 µM), for the others: at the top dose activity change, negative = less growth, usual class: inhibitors | 360,000 compounds, 0.21% hits | S. pombe RE007 Vpr strain, BacTiter-Glo ATP luminescence, 24 h | AID 651644; active = well fitted falling curve with a large enough effect; inconclusive = small, poorly fitted or top-dose-only effect; inactive = no such curve, though single readings can be large or run the other way; also: nearly all actives have a fitted effect of over 50% in size
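Fission yeast RE007 carrying one integrated HIV-1 vpr copy, seeded at OD 0.01 in PMG+AL medium with 23 nL pinned compound. Grown 24 h at 30 degrees; viability read by BacTiter-Glo luminescence after 5 min.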
Sm TGR inh = inhibitors of Schistosoma mansoni thioredoxin glutathione reductase | Q962Y6 | purified TGR, DTNB reduction, TNB absorbance 405 nm | Potency, µM (top dose mostly 114 µM), for inactives: top-dose activity change, negative = inhibition, most hits filed as inhibitors | 360,000 compounds, 3% hits; also: nearly all actives have a fitted effect of over 60% in size
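TGR 20 nM + NADPH 100 uM (dispensed conc.), cpd preinc 15 min RT; start with NADPH (500 uM addition) then DTNB (15 mM addition). Kinetic TNB absorbance, 405 nm filter. Four-parameter Hill fit across titration.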
FBPA Giardia inh = blocks Giardia fructose-bisphosphate aldolase activity. A8B2U2. AID 2451. Potency, µM (series often up to 59.6 µM), for inactives: top-dose activity, negative = inhibition, most hits filed as inhibitors. purified Giardia FBPA. 290,000 compounds, 0.71% hits; also: nearly all actives have a fitted effect of over 55% in size
Target sequence (A8B2U2 whole entry, looked up): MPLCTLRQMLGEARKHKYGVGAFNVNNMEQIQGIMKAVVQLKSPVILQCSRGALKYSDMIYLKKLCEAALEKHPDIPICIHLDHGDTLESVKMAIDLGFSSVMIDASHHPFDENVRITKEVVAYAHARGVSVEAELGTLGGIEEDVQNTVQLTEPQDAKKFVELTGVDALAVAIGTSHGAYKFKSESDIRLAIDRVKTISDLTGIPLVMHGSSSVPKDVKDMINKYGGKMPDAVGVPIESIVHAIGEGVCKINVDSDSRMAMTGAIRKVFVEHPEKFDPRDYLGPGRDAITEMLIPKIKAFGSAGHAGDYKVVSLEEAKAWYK
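40 nM FBPA preincubated 10 min at RT with compound (up to 57.5 uM final), then substrate plus GAPDH/TPI/NAD/arsenate coupling and diaphorase/resazurin added. Fluorescence read after 20 min at RT, 525/598 nm.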
AmpC detergent = AmpC beta-lactamase inhibition with detergent present | P00811 | AmpC hydrolysis of nitrocefin, absorbance 480 nm, 0.01% Triton | Potency, µM (highest dose often 114 µM), inactives show at the top dose activity change, negative = inhibition, actives largely listed as inhibitors | 370,000 compounds, 0.041% hits;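 also: 0% = no-compound wells and -100% = no-enzyme wells; nearly all actives have a fitted effect of over 25% in size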
Target sequence (P00811 whole entry, looked up): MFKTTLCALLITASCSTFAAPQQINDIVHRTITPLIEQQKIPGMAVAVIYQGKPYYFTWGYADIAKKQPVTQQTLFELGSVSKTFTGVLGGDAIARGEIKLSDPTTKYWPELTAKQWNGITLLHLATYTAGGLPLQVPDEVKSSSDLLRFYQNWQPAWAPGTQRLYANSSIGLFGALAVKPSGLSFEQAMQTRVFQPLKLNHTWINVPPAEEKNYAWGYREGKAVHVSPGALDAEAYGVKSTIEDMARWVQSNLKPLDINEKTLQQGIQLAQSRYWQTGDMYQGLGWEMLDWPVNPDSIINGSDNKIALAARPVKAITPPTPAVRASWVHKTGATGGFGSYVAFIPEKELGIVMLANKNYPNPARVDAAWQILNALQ
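20 mM phosphate pH 7.0 + 0.01% (detergent screen) or 0.0001% Triton X-100; 5.3 nM AmpC reagent; cpd preinc 15 min RT; nitrocefin (800 uM stock) to start; A480 q20 s × 4 min; Activity was normalised to no-enzyme and no-compound control wells.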
AmpC inh no detg = AmpC beta-lactamase inhibition without detergent | Potency, µM (titrated, usually from 57.1 µM), without a hit: at the top dose activity change, negative = inhibition, actives largely listed as inhibitors | 330,000 compounds, 0.52% hits | AmpC nitrocefin hydrolysis, absorbance 480 nm, 0.0001% Triton;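 also: plate controls were no compound for no effect and no enzyme for full effect; nearly all actives have a fitted effect of over 20% in size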
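20 mM phosphate pH 7.0 + 0.01% (detergent screen) or 0.0001% Triton X-100; 5.3 nM AmpC reagent; cpd preinc 15 min RT; nitrocefin (800 uM stock) to start; A480 q20 s × 4 min; Activity was normalised to no-enzyme and no-compound control wells.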
* hit, by the source's call; ! = a repeat was not active; [ ] = dose if it differs, or a comment. Unless noted, calls follow the shape of the dose curve; as a rule, active = well fitted curve in the direction sought with a large enough effect; inconclusive = small, poorly fitted or top-dose-only effect, or another doubt; inactive = no such curve, though single readings can be large; an effect the other way counts as inactive or inconclusive. Unless noted, % is scaled to controls: 0 for no effect and ±100 for the full control effect; potency is read from the fitted curve at half-maximal effect.

`O/N=C/c1ccccc1OCc1ccccc1Cl` gave RE007 growth inh 45µM*, Sm TGR inh -19%, FBPA Giardia inh 8%, AmpC detergent 0% and AmpC inh no detg -30%.
Cc1noc(NS(=O)(=O)c2ccc(NC(=O)CCn3c(=O)oc4ccccc43)cc2)c1C was read as RE007 growth inh 20%, Sm TGR inh 16µM*, FBPA Giardia inh 24%, AmpC detergent -5% and AmpC inh no detg -6%.
For Cc1ccc(C)n1-c1ccc2c(c1)COC2=O the results were Sm TGR inh 11µM*, FBPA Giardia inh -15%, AmpC detergent 2% and AmpC inh no detg -17%.
O=C(NCCSc1ccc(Cl)cc1)c1ccco1 was read as RE007 growth inh inconclusive, Sm TGR inh -2%, FBPA Giardia inh -2%, AmpC detergent -1% and AmpC inh no detg -18%.
O=S1(=O)c2ccccc2N=NN1Cc1ccc(Cl)cc1 was read as RE007 growth inh 9%, Sm TGR inh 2.5µM*, FBPA Giardia inh -18%, AmpC detergent -1% and AmpC inh no detg -53%.
COc1ccc(C(=O)c2ccc([N+](=O)[O-])cc2Cl)cc1 was read as RE007 growth inh inconclusive, Sm TGR inh 13µM*, FBPA Giardia inh -12%, AmpC detergent -4% and AmpC inh no detg -31%.
For COc1ccc(CCN2C(=O)CC(NC34CC5CC(CC(C5)C3)C4)C2=O)cc1OC (centres undefined) the results were RE007 growth inh -5%, Sm TGR inh 40µM*, FBPA Giardia inh 0%, AmpC detergent -5% and AmpC inh no detg 101%.
For CCc1ccc(C2C(C(=O)Nc3ccccc3OC)=C(C)Nc3c(C(=O)Nc4ccc(C)cc4)cnn32)cc1 (centres undefined) the results were Sm TGR inh 2% and AmpC detergent 4%.
Cc1ccc(C(=O)OCC(=O)NCc2ccco2)cc1 was read as RE007 growth inh -7%, Sm TGR inh -5%, FBPA Giardia inh 3%, AmpC detergent inconclusive and AmpC inh no detg -6%.
Cc1cc(C2=CC(C)(c3cc(C)oc3C)Nc3nc(C(F)(F)F)nn32)c(C)o1 (centres undefined) was read as Sm TGR inh 10µM*, FBPA Giardia inh -20%, AmpC detergent 7% and AmpC inh no detg 51%.
For COc1cccc(NC(=O)COC(=O)c2c(C)noc2C)c1 the results were RE007 growth inh -15%, Sm TGR inh -4%, AmpC detergent -2% and AmpC inh no detg -17%.
`Cc1cc(O)c(C(c2ccccc2)N2CCN(C)CC2)c(=O)n1Cc1ccco1` (centres undefined) gave Sm TGR inh 5.6µM* and AmpC detergent 0%.
`COC(=O)N1C(=O)[C@@](c2ccccc2)(C(C)C)N1C(=O)OC` gave RE007 growth inh -11%, Sm TGR inh 35µM*, FBPA Giardia inh -3%, AmpC detergent -23% and AmpC inh no detg 5%.
Screening CCOC(=O)C1=C(O)/C(=C\c2ccc(CNC(=O)C(=O)Nc3ccc(C)c(C)c3)o2)N=C1C returned Sm TGR inh 40µM*, FBPA Giardia inh -15%, AmpC detergent inconclusive and AmpC inh no detg -36%.
`Cc1ccnc(NC(=O)c2ccc3c(c2)C(=O)N(CCC(C)C)C3=O)c1` gave RE007 growth inh -14%, Sm TGR inh 6%, AmpC detergent 3% and AmpC inh no detg -22%.
Screening CCCCCCn1c(C(C)NC(=O)c2ccco2)nc2ccccc21 (centres undefined) returned RE007 growth inh -5%, Sm TGR inh 40µM*, FBPA Giardia inh 1%, AmpC detergent 4% and AmpC inh no detg 68%.
For COC(=O)c1ccc([C@H]2Nc3ccc(S(=O)(=O)Nc4ccc(F)cc4)cc3[C@H]3C=CC[C@H]32)cc1 the results were Sm TGR inh 32µM* and AmpC detergent -7%.
For CC(=O)CC(c1ccc2c(c1)OCO2)c1c(O)c2ccccc2oc1=O (centres undefined) the results were RE007 growth inh 11%.
COc1cc(/C=C(\C#N)C(=O)Nc2ccccn2)ccc1O was read as RE007 growth inh -5%, Sm TGR inh 14µM*, FBPA Giardia inh inconclusive, AmpC detergent -1% and AmpC inh no detg -7%.
Screening Cc1ccc(/C=C/C(=O)OCC(=O)NCCN2C(=O)CSC2=O)cc1 returned RE007 growth inh 45%, Sm TGR inh 0%, FBPA Giardia inh 2%, AmpC detergent 5% and AmpC inh no detg -1%.
Screening Nc1nc(-c2ccccc2)c(CCCOc2ccc([N+](=O)[O-])cc2)c(=O)[nH]1 returned RE007 growth inh 12%.
CCc1cc(C(c2ccc(OC)c(OC)c2)N2CCOCC2)c(NC(=O)c2ccccc2)s1 (centres undefined) was read as RE007 growth inh -1%, Sm TGR inh 2.5µM*, FBPA Giardia inh 6%, AmpC detergent -4% and AmpC inh no detg 53%.
For O=C(CSc1cccc[n+]1[O-])c1cc(Cl)ccc1Cl the results were RE007 growth inh 5µM*, Sm TGR inh 8%, FBPA Giardia inh inconclusive, AmpC detergent 4% and AmpC inh no detg -26%.
For O=C(/C=C/c1ccco1)Nc1ccccc1N1CCCCC1 the results were RE007 growth inh -2%, Sm TGR inh 45µM*, FBPA Giardia inh 6%, AmpC detergent -9% and AmpC inh no detg -28%.
Screening Cc1cc(C(=O)NNC(=O)/C=C/c2ccco2)c(C)o1 returned RE007 growth inh -5%, Sm TGR inh 2.8µM*, AmpC detergent inconclusive and AmpC inh no detg -20%.
For COc1ccc(NC(=O)CN(C)CC(=O)c2c(C)[nH]c3ccccc23)cc1 the results were RE007 growth inh -5%, Sm TGR inh inconclusive, AmpC detergent 0% and AmpC inh no detg -24%.
Cc1ccc(C(=O)O/N=C(\N)Cc2cccs2)c(Cl)c1 was read as RE007 growth inh -25%, Sm TGR inh -10%, AmpC detergent -5% and AmpC inh no detg -34%.
COc1ccc(CCNC2CC(=O)N(N(C)C)C2=O)cc1OC (centres undefined) was read as RE007 growth inh -1%, Sm TGR inh -5%[57.1 µM], FBPA Giardia inh -4%, AmpC detergent 0% and AmpC inh no detg -13%.
C[C@@H]1CN([C@@H](C)CO)C(=O)CCCn2nncc2CO[C@H]1CN(C)Cc1ccccc1C(F)(F)F was read as RE007 growth inh 31%.
For Cc1ccc2c(c1C)-c1c(ccc(C)c1C)C(=O)C2=O the results were RE007 growth inh 45µM*.
Screening Cc1ccc(C)c(N(C)C(=O)CCS(=O)(=O)c2cccc3nonc23)c1 returned RE007 growth inh -8%, Sm TGR inh 20µM*, FBPA Giardia inh 0%, AmpC detergent -8% and AmpC inh no detg 12%.
